Rows were chosen to be rich in hits. Some 2.2% of all compounds tested hit in one or more screens of this group.
aSyn UTR inh – 5' untranslated region of α-synuclein, MLPCN primary screen. alpha-synuclein 5'UTR reporter, inhibitor activity. actives 0.82% (n = 300,000). inhibition, % (tested at 7.5 µM). AID 1813; in the data active = inhibition above about 60%; inconclusive = no clear call, values can overlap the other calls;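 note: H4 neuroglioblastoma cells stably carrying SNCA 5'UTR luciferase fusion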
BaF3 parental – counter-screen for JAK2V617F inhibitors: parental Ba/F3 viability inhibitors; AID 1486; CellTiter-Glo ATP luminescence; inhibition, % at 5.6 µM; actives 1.1% (n = 220,000);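 active = inhibition above a per-campaign cutoff, the mean inhibition of all tested compounds plus 3 SD, cut at about 27% in these data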
IEC-6 tox-1 – kills IEC-6 intestinal cells in KLF5 counter-screen. IEC-6 cytotoxicity, luminescence viability. inhibition, % at 5 µM. actives 0.78% (n = 290,000). AID 1825
KLF5 inhibitor – suppresses KLF5 promoter-driven expression. inhibition, % at 5 µM. actives 0.23% (n = 290,000). DLD-1 KLF5 promoter-luciferase reporter, luminescence;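 active = inhibition above a per-plate limit of that plate's mean compound inhibition plus 3 SD, cut at about 60% in these data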;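 note: higher means less KLF5 promoter-driven luciferase light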
Ba/F3 V617F tox – lowers viability of Ba/F3 cells expressing EpoR and JAK2V617F; AID 1446; actives 1.1% (n = 220,000); inhibition, % at 5.6 µM; ATP luminescence;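 active = inhibition above the campaign mean plus 3 SD over all tested compounds, cut at about 24% in these data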;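 note: cytokine-independent growth of Ba/F3 cells driven by EpoR plus mutant JAK2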
APP transl inh – APP translation inhibition; inhibition, % at 2 µM; SH-SY5Y APP 5'UTR-luciferase reporter, luminescence; actives 0.82% (n = 190,000);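 active = inhibition above a set limit, derived from the sample mean plus 3 SD, cut at about 45% in these data; inconclusive = one replicate passes the limit while the other fails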
BaF3 parental 2 – reduces parental Ba/F3 viability, JAK2V617F counter-screen; CellTiter-Glo luminescence; cells kept alive by added IL-3; shares compounds with Ba/F3 V617F tox; actives 31% (n = 580); inhibition, % at 5.6 µM; AID 1520;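 active = cell growth inhibition above the hit limit set in the earlier mutant JAK2 cell screen, cut at about 27% in these data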
JAK2V617F conf – confirmation: loss of viability in JAK2V617F-dependent Ba/F3 cells; inhibition, % at 5.6 µM; shares compounds with Ba/F3 V617F tox; actives 66% (n = 580); Ba/F3 EpoR-JAK2V617F viability, CellTiter-Glo luminescence; AID 1521;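 active = mean inhibition above the hit cutoff derived in the earlier primary screen, cut at about 25% in these data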;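 note: higher means lower luminescence from reduced cell ATP and viability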
KLF5 confirm – confirmation of KLF5 inhibitors. shares compounds with KLF5 inhibitor. inhibition, % at 4 µM. AID 1834. DLD-1 KLF5 promoter firefly luciferase reporter, luminescence. actives 79% (n = 610);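 active = inhibition above a set limit taken from the earlier primary screen, cut at about 63% in these data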
IEC-6 tox-2 – rat IEC-6 cytotoxicity, KLF5 inhibitor counter-screen; shares compounds with KLF5 inhibitor; inhibition, % at 4 µM; AID 1905; IEC-6 rat intestinal cells, viability luminescence; actives 56% (n = 610); in the data active = inhibition above about 23%;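 note: cells exposed to compounds for 48 hours before viability read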
IEC-6 cytotox cf – IEC-6 cytotoxicity, confirmation assay. shares compounds with IEC-6 tox-1. inhibition, % at 5 µM. actives 63% (n = 1,900). IEC-6 rat intestinal epithelial viability, luminescence
Hits are given with their value; n = inactive; u = inconclusive; x = no result shown. Cut-off read from the data, not from the text of the source, unless noted: active = inhibition above about 22%; inactive = the rest.

SMILES | aSyn UTR inh | BaF3 parental | IEC-6 tox-1 | KLF5 inhibitor | Ba/F3 V617F tox | APP transl inh | BaF3 parental 2 | JAK2V617F conf | others
CCOc1cc(S(=O)(=O)n2ccc(C)n2)ccc1Br | n | n | n | n | 30 | n | n | n
N#CCCN(Cc1ccccc1)C(=O)c1cccs1 | n | n | n | n | n | x | x | x
C(=N\Nc1nc2ccccc2[nH]1)/c1ccccn1 | 111.7 | n | n | 86.1 | 31.4 | n | n | 36.4 | KLF5 confirm=70.0;IEC-6 tox-2=46.3
Cc1ccccc1-c1ccnc2[nH]n(-c3ccccc3)c(=O)c12 | n | x | n | n | x | x | x | x
Cc1ccc(OCCN2C(=O)C(=O)c3cc(C)ccc32)cc1 | n | n | 90.6 | n | 24.8 | 84.3 | 57.4 | 99.5 | IEC-6 cytotox cf=46.4
COc1ccc(-c2cnc3c(c2)CCC3(C#N)C#N)cc1 | n | n | 69.9 | n | 38.3 | 62.5 | n | 77.7 | IEC-6 cytotox cf=n
Nc1ccc(Br)c2cccnc12 | n | n | n | n | n | n | x | x
Cc1ccc(N(C(=O)CCl)C(C(=O)NC2CCCCC2)c2cccnc2)cc1C (stereo not given) | n | n | 79.8 | n | 85.9 | n | 76.6 | 100.0 | IEC-6 cytotox cf=63.1
O=C(OCn1ncc(Cl)c(Cl)c1=O)c1ccccc1Cl | n | n | 89 | n | 26 | 87 | n | 98
COc1cccc(/C=C/C(=O)OCC(=O)Nc2ccc(N3CCOCC3)cc2)c1OC | n | n | n | n | 42 | n | n | n
CN(C)S(=O)(=O)n1cc(/C=C(\NC(=O)c2ccccc2F)C(=O)NCCCn2ccnc2)c2ccccc21 | n | x | n | n | x | x | x | x
O=C(/C=C/c1ccc(Cl)cc1)N1CCN(Cc2ccccc2)CC1 | n | x | n | n | x | x | x | x
CCOc1ccc(CCNC(=O)CS(=O)Cc2nc(-c3ccc(OC)cc3)oc2C)cc1OCC (stereo not given) | n | x | n | n | x | x | x | x
CCCS(=O)(=O)c1nnnn1-c1cccc(OC)c1 | n | n | 32.9 | n | 38.7 | 61.8 | 76.2 | 99.3 | IEC-6 cytotox cf=47.8
O=C(NC1CCc2ccccc21)c1cc(COc2c(F)cccc2F)on1 (stereo not given) | n | n | n | n | n | x | x | x
CCOC(=O)C1CCCN(S(=O)(=O)c2ccc(Cl)nc2)C1 (stereo not given) | n | x | x | x | x | x | x | x
O=C(CCN1C(=O)/C(=C/c2ccc3c(c2)OCO3)SC1=S)Nc1ccc(C(=O)O)cc1 | n | x | n | n | x | x | x | x
CCCCCN1C=CC(=C2C(=O)c3ccccc3C2=O)C=C1 | 112.9 | n | n | 95.1 | 24.2 | 54.3 | 34.4 | 44.8 | KLF5 confirm=96.8;IEC-6 tox-2=n
Cc1ccc2c(C(=O)CN3CCN(C(=O)c4ccco4)CC3)c(C)[nH]c2c1 | n | n | n | n | n | x | x | x
O=C(NCCCCc1ccccc1)c1ccccc1 | n | n | n | n | n | n | x | x
COc1ccc2c(c1OC)C(=O)OC2Nc1nc(-c2ccc([N+](=O)[O-])cc2)cs1 (stereo not given) | n | n | n | n | n | x | x | x
CC(C)C(=O)Nc1ccc(C(=O)NCc2cccnc2)cc1 | n | n | 61.9 | n | 59.7 | n | 35.0 | 98.8 | IEC-6 cytotox cf=23.3
CCCn1c(CN(C)Cc2ccccc2)nc2c1c(=O)n(C)c(=O)n2C | n | n | n | n | 35 | n | n | 58
CC(=C\C(=O)O)/C(=C\c1cccc2ccccc12)C(=O)O | n | n | n | n | n | x | x | x
O=C1C=C(Nc2ccc(O)cc2)C(=O)c2ccccc21 | 67.5 | n | 25.2 | n | 49.2 | x | n | 76.2 | IEC-6 cytotox cf=n
SMILES | aSyn UTR inh | BaF3 parental | IEC-6 tox-1 | KLF5 inhibitor | Ba/F3 V617F tox | APP transl inh | BaF3 parental 2 | JAK2V617F conf | others
CC(=O)COc1c(-c2ccco2)oc2ccccc2c1=O | n | x | n | n | x | x | x | x
Cc1ccc(C23CC4CC(CC(CC(=O)N5CCOCC5)(C4)C2)C3)cc1 | n | n | n | n | 97 | n | n | n
O=[N+]([O-])c1ccc(Nc2nc(N/N=C/c3cccc(F)c3)nc(N3CCCC3)n2)cc1 | n | n | n | n | n | n | x | x
Cc1ccc(C(=O)NCC(=O)OCC(=O)c2ccc3c(c2)NC(=O)CO3)cc1 | n | n | n | n | n | n | x | x
O=C(CCn1nnnc1CN1CCOCC1)N1CCC(c2ccccc2F)C1 (stereo not given) | n | x | n | n | x | x | x | x
O=C(Nc1nc(-c2ccc(Cl)cc2Cl)cs1)C1CCCO1 (stereo not given) | n | n | n | n | 27.5 | n | n | n
Nc1ccccc1NC1=CC(=O)CC(c2ccccc2)C1 (stereo not given) | n | n | 30.7 | n | 23.4 | n | n | n | IEC-6 cytotox cf=n
COC(=O)c1[nH]c2ccc(Br)cc2c1NC(=O)CN1CCN(C2CCCCC2)CC1 | 75 | n | n | n | 46 | n | n | n
O=C(Nc1ncccc1O)c1ccc2c(c1)OCCO2 | n | x | x | x | x | x | x | x
CN(C)S(=O)(=O)c1cccc(NC(=S)N/N=C/c2cc(Br)ccc2O)c1 | 69.4 | n | n | 64.3 | 59.1 | x | 95.5 | 84.5 | KLF5 confirm=76.9;IEC-6 tox-2=22.8
Cc1ccc(C(=O)N/N=C/c2ccc(-c3cccc(C(F)(F)F)c3)o2)cn1 | 65.2 | n | 28.0 | n | 39.0 | x | 57.8 | 91.3 | IEC-6 cytotox cf=37.3
COc1cccc(NC(=O)c2nc(SC)ncc2Cl)c1 | n | x | n | n | x | x | x | x
O=C(NN=C1CCCC1)c1[nH]c2ccc(Br)cc2c1-c1ccccc1 | x | n | n | n | n | x | x | x
N=c1c2c(-c3ccccc3)c(-c3ccccc3)n(Cc3ccccc3)c2ncn1CCO | u | n | n | 75.7 | 26.6 | 77.8 | n | n | KLF5 confirm=n;IEC-6 tox-2=22.1
O=S(=O)(c1cnc(Cl)c(Br)c1)N1CCc2ccccc21 | n | n | n | n | 28 | x | n | 58
CCOc1ccccc1C(=O)Nc1ccsc1C(=O)OC | 65.3 | n | 31.9 | n | 53.6 | 84.8 | 58.1 | 93.9 | IEC-6 cytotox cf=52.5
Fc1ccc(CSc2ncnc3sc4c(c23)CCCC4)cc1 | n | n | n | n | 99 | n | n | n
CN(CC(=O)Nc1ccccc1Cl)C(=O)c1cccc(S(=O)(=O)N2CCN(Cc3ccccc3)CC2)c1 | n | x | x | x | x | x | x | x
O=C(c1cc([N+](=O)[O-])ccc1N1CCOCC1)N1CCCCC1 | n | n | n | n | n | n | x | x
Oc1c(C(Nc2cccc(C(F)(F)F)c2)c2cccnc2)ccc2cccnc12 (stereo not given) | n | n | n | n | n | n | x | x
Oc1ccc(-c2csc(-c3ccccc3)n2)cc1O | n | n | n | n | 57 | n | 27 | 93
CCOCCCNC(=O)/C(C#N)=C/c1cc(Br)c(O)c(Br)c1 | n | n | 23.5 | n | 64.4 | x | n | 55.0 | IEC-6 cytotox cf=n
Cc1cccc(C)c1NC(=O)c1cccc2c1C(=O)N(C1CCCCC1)C2 | n | x | n | n | x | x | x | x

Source: PubChem
